From ChEMBL document CHEMBL1201862, “PubChem BioAssay data set” (2004)
In all, about 400,000 compounds went through this assay and about 2,100 (0.53%) were called active. Another 14% or so got no clear call; they are omitted. No rule for the calls is given here. The entries come from a sample that favours actives as a whole.

target: Ataxin-2 (Homo sapiens) (UniProt Q99700); experiment: qHTS for Inhibitors of ATXN expression.; type: functional
Sequence (Q99700 whole entry): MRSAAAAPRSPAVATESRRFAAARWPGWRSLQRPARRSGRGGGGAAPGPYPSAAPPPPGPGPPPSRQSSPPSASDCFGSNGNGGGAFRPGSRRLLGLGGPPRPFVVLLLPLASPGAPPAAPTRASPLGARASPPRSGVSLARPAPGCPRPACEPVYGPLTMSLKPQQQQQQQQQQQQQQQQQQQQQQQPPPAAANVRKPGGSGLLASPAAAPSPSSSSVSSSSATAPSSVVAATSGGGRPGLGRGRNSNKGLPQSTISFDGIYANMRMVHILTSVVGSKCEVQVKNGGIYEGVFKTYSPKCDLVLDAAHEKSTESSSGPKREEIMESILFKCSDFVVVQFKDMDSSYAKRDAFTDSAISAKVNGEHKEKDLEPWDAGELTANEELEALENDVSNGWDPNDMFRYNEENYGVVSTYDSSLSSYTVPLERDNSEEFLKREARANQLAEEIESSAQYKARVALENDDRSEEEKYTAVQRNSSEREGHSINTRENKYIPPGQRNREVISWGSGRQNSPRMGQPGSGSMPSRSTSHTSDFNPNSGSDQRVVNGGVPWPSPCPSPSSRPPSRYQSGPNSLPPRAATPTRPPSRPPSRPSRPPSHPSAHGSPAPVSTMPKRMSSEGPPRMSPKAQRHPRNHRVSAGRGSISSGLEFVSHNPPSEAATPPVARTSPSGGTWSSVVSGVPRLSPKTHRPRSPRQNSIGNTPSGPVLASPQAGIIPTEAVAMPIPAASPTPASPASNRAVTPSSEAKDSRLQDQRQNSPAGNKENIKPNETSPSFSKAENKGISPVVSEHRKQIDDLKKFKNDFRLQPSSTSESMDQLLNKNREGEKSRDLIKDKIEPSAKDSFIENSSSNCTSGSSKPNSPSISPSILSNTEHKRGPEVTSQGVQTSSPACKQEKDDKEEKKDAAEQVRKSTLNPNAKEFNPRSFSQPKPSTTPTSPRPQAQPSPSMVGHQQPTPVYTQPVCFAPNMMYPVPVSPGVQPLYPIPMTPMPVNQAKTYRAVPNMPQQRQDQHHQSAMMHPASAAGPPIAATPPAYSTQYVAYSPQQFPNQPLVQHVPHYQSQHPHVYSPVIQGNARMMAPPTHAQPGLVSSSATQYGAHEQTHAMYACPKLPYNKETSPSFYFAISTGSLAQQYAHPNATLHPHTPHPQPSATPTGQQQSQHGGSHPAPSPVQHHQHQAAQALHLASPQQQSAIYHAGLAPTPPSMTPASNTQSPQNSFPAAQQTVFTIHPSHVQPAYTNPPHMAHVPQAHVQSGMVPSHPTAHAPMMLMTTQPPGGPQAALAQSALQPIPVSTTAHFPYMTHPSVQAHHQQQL

SMILES | Potency
CN(Cc1ccccc1)C(=O)c1ccc(S(=O)(=O)N(C)c2ccccc2)cc1 | inactive
O=[N+]([O-])c1ccc(Sc2ccncn2)c([N+](=O)[O-])c1 | 8.91 µM (active)
COc1ccc(-n2cc(C(=O)c3ccccc3O)cn2)cc1 | inactive
O=C1C=C(C#Cc2ccc(Oc3ccccc3)cc2)C[C@@H](c2ccc(F)cc2)C1 | 28.2 µM (active)
CN1C(=O)c2ccc(NC(=O)c3ccc(Cl)cc3Cl)cc2C1=O | inactive
COc1ccc(-c2coc3cc4oc(=O)c5ccccc5c4cc23)cc1F | 8.91 µM (active)
CCOC(=O)Cn1cc(/C=N/NC(=O)c2cc3ccccc3o2)c2ccccc21 | inactive
O=C1/C(=C/c2ccco2)SC(=S)N1CCC(=O)N1CCCCC1CCO (centres undefined) | 17.8 µM (active)
CN1CCN(CC/C=C2/c3ccccc3Sc3ccc(S(=O)(=O)N(C)C)cc32)CC1 | 35.5 µM (active)
CCc1ccccc1-n1c(C)nc2cc(C(=O)NCCc3ccc(Cl)cc3)ccc21 | 44.7 µM (active)
O=C(NC(c1ccc(F)cc1)c1ccc2ccccc2n1)C1CCN(CCOc2ccc(Cl)cc2Cl)CC1 (centres undefined) | 22.4 µM (active)
Cc1cc(-n2c(=O)c(C#N)cc3c(=O)n4ccccc4nc32)no1 | inactive
CCO[C@H]1OC(C(=O)N2CCN(Cc3ccc4c(c3)OCO4)CC2)=C[C@@H](c2ccc(C(F)(F)F)cc2)[C@@H]1CCCO | 35.5 µM (active)
COc1cc(CNCCN2CCOCC2)ccc1OCc1ccc(Cl)cc1Cl | 25.1 µM (active)
Cc1nc2nc(-c3ccccc3)cn2nc1C | inactive
CCCCN(C)CC(O)Cn1cc(/C=C/C(=O)c2ccc(C)cc2)c2ccccc21 (centres undefined) | inactive
COc1ccc(CC(=O)Nc2cc(C)ccn2)cc1OC | inactive
C[C@@H]1O[C@H](O[C@@H]2[C@H](C)O[C@H](O[C@@H]3[C@H](C)O[C@H](O[C@H]4CC[C@]5(C)[C@@H](CC[C@@H]6[C@H]5C[C@@H](O)[C@]5(C)[C@@H](C7=CC(=O)OC7)CC[C@]65O)C4)C[C@@H]3O)C[C@@H]2O)C[C@H](O)[C@@H]1O | 0.224 µM (active)
CC(C)N(C(=O)[C@H]1CC(CC(=O)NCc2cccc(C(F)(F)F)c2)C(=O)N2CCc3c([nH]c4ccccc34)[C@]12C)C(C)C (some centres undefined) | 39.8 µM (active)
O=C(NC(=O)c1ccccc1Cl)C(=O)Nc1ccc(Cl)cc1 | inactive
CCCCc1ccc(/C(C)=N/Nc2cc(N3CCOCC3)nc(C)n2)cc1 | inactive
Cc1cc(Sc2ccc([N+](=O)[O-])cn2)ccc1Br | inactive

SMILES | Potency
COc1ccc(/C=N/Nc2cc(C)nc3ccc(OC)cc23)c(OC)c1 | inactive
COc1ccc(C(=O)OCC(=O)N2CCOCC2)cc1S(=O)(=O)N1CCOCC1 | inactive
O=C(O)c1ccc(Nc2c3ccccc3nc3ccccc23)cc1 | inactive
Cc1ccc(CNC(=O)CS(=O)(=O)Cc2nc(-c3ccccc3F)oc2C)cc1 | inactive
O=C(CCC1CCCC1)NNC(=O)c1ccc(F)cc1 | inactive
CCn1c(CNC(=O)c2ccc3c(c2)OCO3)nnc1SCC(=O)Nc1ccccc1F | inactive
O=C(CSc1nnc2ccccn12)Nc1ccc(S(=O)(=O)N2CCOCC2)cc1 | inactive
Cc1nnc(Sc2cc(NCCO)c([N+](=O)[O-])c3nonc23)s1 | 28.2 µM (active)
CC(Sc1nnc(-c2cccnc2)o1)C(=O)NC1CCCCC1 (centres undefined) | inactive
c1ccc(Nc2scc(-c3ccccc3)[n+]2Cc2ccco2)cc1 | inactive
Fc1ccc2[nH]c3c(N4CCN(Cc5ccc6c(c5)OCO6)CC4)ncnc3c2c1 | 39.8 µM (active)
CCc1nc2c(OCCC3CCCCC3)cccn2c1N(C)C(=O)C1CC1 | 35.5 µM (active)
CCc1cccc(C)c1NC(=O)CNCc1ccccc1 | inactive
CCSc1nnc(NC(=O)CN2C(=O)C3CC=CCC3C2=O)s1 (centres undefined) | inactive
O=C1c2sccc2-c2cccc3cccc1c23 | inactive
C=CCNC(=O)C(C#N)c1nc2ccccc2nc1N1CCCCCC1 (centres undefined) | inactive
CN(C)c1ccc(/C=C/c2cccc[n+]2[O-])cc1 | inactive
COc1ccc(C(NC(=O)C2CCN(CCOc3ccc(Cl)cc3Cl)CC2)c2ccccc2C)cn1 (centres undefined) | 31.6 µM (active)
Cc1cccn2c(=O)c3cc(C(=O)NCC4CCCO4)c(=N)n(C4CCCCC4)c3nc12 (centres undefined) | inactive
CCOc1cc(/C=N/NC(=O)c2ccc3c(c2)OCCO3)cc(Br)c1O | inactive
O=C(CCl)Nc1ccc2c(c1)OCO2 | 22.4 µM (active)
Cc1onc(-c2c(Cl)cccc2Cl)c1C(=O)NNC(=O)c1c(-c2c(Cl)cccc2Cl)noc1C | inactive

SMILES | Potency
Nc1nc(-c2sc3nc4c(cc3c2N)CCCC4)nc(N2CCOCC2)n1 | inactive
N=c1c(C(=O)NC2CCCCC2)cc2c(=O)n3ccccc3nc2n1Cc1ccccc1 | inactive
Cc1ccc(NC(=O)N(CCC#N)Cc2ccccc2)cc1 | inactive
COc1ccc(CNc2nc3ccccc3n2C(C)C)cc1 | inactive
CCC[C@@H](CN[C@@H](CNC)[C@H](C)CC)NCC1CCC(C(C)(C)C)CC1 (some centres undefined) | 35.5 µM (active)
CCc1ccc(OCC(=O)NC(N=C(S)Nc2ccc(Cl)cc2)C(Cl)(Cl)Cl)cc1 (centres undefined) | 39.8 µM (active)
CS(=O)(=O)c1nc(-c2ccccc2)cc(-c2ccccc2)c1C#N | 31.6 µM (active)
CCc1cc(=O)oc2c3c(c(Cl)cc12)OCN(Cc1cccc(OC)c1)C3 | inactive
Cc1c(O)ccc2c(CN(C)Cc3ccccc3)cc(=O)oc12 | inactive
Cc1cc(=O)oc2c(CN3CCCC3)c(O)c(Cl)cc12 | inactive
CC(NC(=O)CNC(=O)C(Cc1ccccc1)NC(=O)OCc1ccccc1)C(N)=O (centres undefined) | inactive
Cc1[nH]c2ccccc2c1C(=O)CN1C(=O)NC2(CCCCCC2)C1=O | inactive
Cc1nn(Cc2ccccc2)c(C)c1/C=N/NC(=O)CNc1cccc(C(F)(F)F)c1 | inactive
CCC(=O)c1cc2c(C)cc(=O)oc2c(C)c1OC(=O)C(C)C | inactive
OC[C@@H]1[C@@H](c2ccccc2)C(c2cccc(Cl)c2)=NN1c1ccccc1 | inactive
COc1ccc(Cl)cc1C(=O)NNC(=O)c1[nH]nc2ccccc12 | inactive
Cc1ccc(CN2C(=O)CCC2C(=O)N2CCN(c3ccccc3)CC2)cc1 (centres undefined) | inactive
Cc1cccn2c(=O)c3cc(C(=O)O)n(C)c3nc12 | inactive
O=C(CCCCC(=O)NN=Cc1ccc2c(c1)CCC2)NN=Cc1ccc2c(c1)CCC2 | inactive
N#C/C(=C\c1ccc(-c2ccccc2C(=O)O)o1)c1nc2ccccc2[nH]1 | inactive
